Measurements: paper PMC7862700, “An all-to-all approach to the identification of sequence-specific readers for epigenetic DNA modifications on cytosine”

Target: T1, ETV7 (Homo sapiens, UniProt Q9Y603 1-341)
T1 sequence: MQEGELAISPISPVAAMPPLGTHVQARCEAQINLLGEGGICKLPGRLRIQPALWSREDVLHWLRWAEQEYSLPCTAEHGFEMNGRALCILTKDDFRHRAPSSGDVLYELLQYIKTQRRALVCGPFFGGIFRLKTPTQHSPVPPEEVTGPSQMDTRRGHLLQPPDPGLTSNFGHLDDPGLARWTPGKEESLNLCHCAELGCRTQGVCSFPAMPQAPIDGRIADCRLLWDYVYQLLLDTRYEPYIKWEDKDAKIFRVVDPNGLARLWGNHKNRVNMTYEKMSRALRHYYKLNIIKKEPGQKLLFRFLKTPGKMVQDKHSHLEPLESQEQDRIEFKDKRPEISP
Test: DAPPL (digital affinity profiling via proximity ligation, sequencing); 10 mM Tris-HCl pH 7.5, 50 mM NaCl, 1 mM DTT, 4% glycerol, room temperature, 30 min; GST-TFs on glutathione beads, 16-mer random dsDNA library, 0.1% formaldehyde crosslink after washing; high values mean tight binding
Settings: protein: recombinant; tags: N-terminal GST; dsDNA, one strand shown
Procedure, shortened: (§1)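 Yeast served to express human transcription factors as GST fusions, which were then captured on glutathione beads and labelled with DNA barcodes. Pooled with a tag-only sample, they were incubated with 200 nmole of a 16-mer random double-stranded DNA library for 30 min at room temperature in Tris/NaCl/DTT/glycerol buffer, washed, crosslinked with 0.1% formaldehyde, ligated by proximity, amplified by PCR and sequenced. Dividing each hexamer's read frequency for a factor by its frequency for the tag-only sample gives the binding signal.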

In order of falling binding signal:
1. ACTCGA  1.28 fold enrichment (6-mer frequency, TF over GST control)
2. AACAGC  1.21 fold enrichment (6-mer frequency, TF over GST control)
3. TGAAAA  1.07 fold enrichment (6-mer frequency, TF over GST control)

Target: T2, ELF5 (Homo sapiens, UniProt Q9UKW6-2 1-255)
T2 sequence: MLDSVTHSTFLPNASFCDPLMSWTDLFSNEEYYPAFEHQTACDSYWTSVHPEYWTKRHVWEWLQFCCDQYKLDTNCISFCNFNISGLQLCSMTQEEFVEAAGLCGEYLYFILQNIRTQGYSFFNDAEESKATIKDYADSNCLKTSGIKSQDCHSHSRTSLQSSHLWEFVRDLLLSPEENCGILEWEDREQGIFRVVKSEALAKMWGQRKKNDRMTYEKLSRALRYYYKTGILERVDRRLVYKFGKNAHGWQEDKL
Test: as above
Settings: protein: recombinant; tags: N-terminal GST; dsDNA, one strand shown
Procedure, shortened: as §1

In order of falling binding signal:
1. AAGCAC  1.28 fold enrichment (6-mer frequency, TF over GST control)
2. CTTGTT  1.27 fold enrichment (6-mer frequency, TF over GST control)
3. CTCCAT  1.24 fold enrichment (6-mer frequency, TF over GST control)
4. GAAAAA  1.22 fold enrichment (6-mer frequency, TF over GST control)
5. ACTCGA  1.22 fold enrichment (6-mer frequency, TF over GST control)
6. TCCACC  1.19 fold enrichment (6-mer frequency, TF over GST control)
7. CCACAA  1.18 fold enrichment (6-mer frequency, TF over GST control)
8. GATGAA  1.17 fold enrichment (6-mer frequency, TF over GST control)
9. CCTGGG  1.17 fold enrichment (6-mer frequency, TF over GST control)
10. TCTGTA  1.17 fold enrichment (6-mer frequency, TF over GST control)
11. CACGCG  1.17 fold enrichment (6-mer frequency, TF over GST control)
12. GAAAAC  1.16 fold enrichment (6-mer frequency, TF over GST control)
13. TATCTG  1.14 fold enrichment (6-mer frequency, TF over GST control)
14. GGATCC  1.13 fold enrichment (6-mer frequency, TF over GST control)
15. ATCATA  1.11 fold enrichment (6-mer frequency, TF over GST control)
16. TGCGTA  1.1 fold enrichment (6-mer frequency, TF over GST control)
17. GCTCGT  1.1 fold enrichment (6-mer frequency, TF over GST control)
18. TGGTAG  1.1 fold enrichment (6-mer frequency, TF over GST control)
19. AACAGC  1.09 fold enrichment (6-mer frequency, TF over GST control)
20. ACTCGC  1.08 fold enrichment (6-mer frequency, TF over GST control)
21. ACCGTC  1.08 fold enrichment (6-mer frequency, TF over GST control)
22. TTACGA  1.08 fold enrichment (6-mer frequency, TF over GST control)
23. CTGGGT  1.07 fold enrichment (6-mer frequency, TF over GST control)
24. TGAAAA  1.06 fold enrichment (6-mer frequency, TF over GST control)
25. CGCTAG  1.05 fold enrichment (6-mer frequency, TF over GST control)
26. CATGAA  1.04 fold enrichment (6-mer frequency, TF over GST control)
27. TCCACG  1.04 fold enrichment (6-mer frequency, TF over GST control)
28. ACACGA  1.03 fold enrichment (6-mer frequency, TF over GST control)
29. TAAGCC  1.03 fold enrichment (6-mer frequency, TF over GST control)
30. AAGCAA  1.03 fold enrichment (6-mer frequency, TF over GST control)
31. TCGTAC  1.02 fold enrichment (6-mer frequency, TF over GST control)
32. TGGGTT  1.01 fold enrichment (6-mer frequency, TF over GST control)
33. TCGACG  1.01 fold enrichment (6-mer frequency, TF over GST control)
34. AAAGGT  1.01 fold enrichment (6-mer frequency, TF over GST control)
35. ATGCTG  1 fold enrichment (6-mer frequency, TF over GST control)

Target: T3, ETV3 (Homo sapiens, UniProt P41162-2 1-143)
T3 sequence: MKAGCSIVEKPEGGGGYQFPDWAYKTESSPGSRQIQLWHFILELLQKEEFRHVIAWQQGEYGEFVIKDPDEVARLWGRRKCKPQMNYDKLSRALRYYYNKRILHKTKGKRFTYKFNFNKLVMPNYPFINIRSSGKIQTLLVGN
Test: as above
Settings: protein: recombinant; tags: N-terminal GST; dsDNA, one strand shown
Procedure, shortened: as §1

In order of falling binding signal:
1. TCCACC  1.29 fold enrichment (6-mer frequency, TF over GST control)
2. CTCCAT  1.27 fold enrichment (6-mer frequency, TF over GST control)
3. ACTCGA  1.27 fold enrichment (6-mer frequency, TF over GST control)
4. TCTGTA  1.25 fold enrichment (6-mer frequency, TF over GST control)
5. TGCCGA  1.22 fold enrichment (6-mer frequency, TF over GST control)
6. TATCTG  1.21 fold enrichment (6-mer frequency, TF over GST control)
7. CTTGTT  1.2 fold enrichment (6-mer frequency, TF over GST control)
8. ACCGTC  1.2 fold enrichment (6-mer frequency, TF over GST control)
9. AAGCAC  1.19 fold enrichment (6-mer frequency, TF over GST control)
10. GCTCGT  1.15 fold enrichment (6-mer frequency, TF over GST control)
11. CATGAA  1.14 fold enrichment (6-mer frequency, TF over GST control)
12. GGATCC  1.13 fold enrichment (6-mer frequency, TF over GST control)
13. AACAGC  1.13 fold enrichment (6-mer frequency, TF over GST control)
14. TAAGCC  1.12 fold enrichment (6-mer frequency, TF over GST control)
15. CCACAA  1.12 fold enrichment (6-mer frequency, TF over GST control)
16. AAGCAA  1.12 fold enrichment (6-mer frequency, TF over GST control)
17. GATGAA  1.11 fold enrichment (6-mer frequency, TF over GST control)
18. TGGTAG  1.1 fold enrichment (6-mer frequency, TF over GST control)
19. GCACGA  1.1 fold enrichment (6-mer frequency, TF over GST control)
20. TTACGA  1.1 fold enrichment (6-mer frequency, TF over GST control)
21. CACGCG  1.09 fold enrichment (6-mer frequency, TF over GST control)
22. GAAAAA  1.09 fold enrichment (6-mer frequency, TF over GST control)
23. ATCATA  1.09 fold enrichment (6-mer frequency, TF over GST control)
24. ATGCTG  1.09 fold enrichment (6-mer frequency, TF over GST control)
25. ACTCGC  1.08 fold enrichment (6-mer frequency, TF over GST control)
26. CCTGGG  1.08 fold enrichment (6-mer frequency, TF over GST control)
27. CACTGG  1.07 fold enrichment (6-mer frequency, TF over GST control)
28. CTGGGT  1.07 fold enrichment (6-mer frequency, TF over GST control)
29. TGCGTT  1.06 fold enrichment (6-mer frequency, TF over GST control)
30. AAAGGT  1.05 fold enrichment (6-mer frequency, TF over GST control)
31. TGGGTT  1.02 fold enrichment (6-mer frequency, TF over GST control)
32. TCGTAC  1.02 fold enrichment (6-mer frequency, TF over GST control)
33. TCCACG  1.01 fold enrichment (6-mer frequency, TF over GST control)

Target: ETV6 (Homo sapiens, UniProt P41212 1-452)
Test: as above
Settings: protein: recombinant; tags: N-terminal GST; dsDNA, one strand shown
Procedure, shortened: as §1

Sequence of ETV6 (P41212 whole entry): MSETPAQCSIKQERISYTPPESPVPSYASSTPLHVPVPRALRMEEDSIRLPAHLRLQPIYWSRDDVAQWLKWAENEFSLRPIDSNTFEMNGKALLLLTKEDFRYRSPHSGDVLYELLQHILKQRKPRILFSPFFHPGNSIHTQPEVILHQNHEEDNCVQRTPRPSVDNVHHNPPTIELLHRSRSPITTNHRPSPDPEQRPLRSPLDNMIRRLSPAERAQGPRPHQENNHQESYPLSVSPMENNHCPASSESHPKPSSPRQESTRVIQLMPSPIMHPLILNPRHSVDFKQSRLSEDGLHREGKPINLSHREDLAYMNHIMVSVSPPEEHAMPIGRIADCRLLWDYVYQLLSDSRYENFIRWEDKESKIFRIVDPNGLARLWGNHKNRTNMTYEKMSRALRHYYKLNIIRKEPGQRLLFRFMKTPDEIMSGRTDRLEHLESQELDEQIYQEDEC

In order of rising binding signal:
1. TGGGTT  1 fold enrichment (6-mer frequency, TF over GST control)
2. AAGCAA  1.02 fold enrichment (6-mer frequency, TF over GST control)
3. TAAGCC  1.03 fold enrichment (6-mer frequency, TF over GST control)
4. CGCTAG  1.04 fold enrichment (6-mer frequency, TF over GST control)
5. CACTGG  1.04 fold enrichment (6-mer frequency, TF over GST control)
6. GAAAAC  1.06 fold enrichment (6-mer frequency, TF over GST control)
7. ACACGA  1.06 fold enrichment (6-mer frequency, TF over GST control)
8. GCACGA  1.06 fold enrichment (6-mer frequency, TF over GST control)
9. TCCACG  1.06 fold enrichment (6-mer frequency, TF over GST control)
10. TCGACG  1.07 fold enrichment (6-mer frequency, TF over GST control)
11. TCGTAC  1.08 fold enrichment (6-mer frequency, TF over GST control)
12. GGATCC  1.08 fold enrichment (6-mer frequency, TF over GST control)
13. CTCGGT  1.08 fold enrichment (6-mer frequency, TF over GST control)
14. ATGCTG  1.08 fold enrichment (6-mer frequency, TF over GST control)
15. CTGGGT  1.09 fold enrichment (6-mer frequency, TF over GST control)
16. CCTGGG  1.1 fold enrichment (6-mer frequency, TF over GST control)
17. ATCATA  1.1 fold enrichment (6-mer frequency, TF over GST control)
18. AACAGC  1.1 fold enrichment (6-mer frequency, TF over GST control)
19. TGCGTA  1.11 fold enrichment (6-mer frequency, TF over GST control)
20. AAAGGT  1.11 fold enrichment (6-mer frequency, TF over GST control)
21. CTTGTT  1.12 fold enrichment (6-mer frequency, TF over GST control)
22. GCTCGT  1.16 fold enrichment (6-mer frequency, TF over GST control)
23. TATCTG  1.17 fold enrichment (6-mer frequency, TF over GST control)
24. GAAAAA  1.17 fold enrichment (6-mer frequency, TF over GST control)
25. GATGAA  1.18 fold enrichment (6-mer frequency, TF over GST control)
26. TCTGTA  1.18 fold enrichment (6-mer frequency, TF over GST control)
27. CACGCG  1.18 fold enrichment (6-mer frequency, TF over GST control)
28. CCACAA  1.18 fold enrichment (6-mer frequency, TF over GST control)
29. ACCGTC  1.21 fold enrichment (6-mer frequency, TF over GST control)
30. TTACGA  1.21 fold enrichment (6-mer frequency, TF over GST control)
31. ACTCGC  1.25 fold enrichment (6-mer frequency, TF over GST control)
32. TCCACC  1.26 fold enrichment (6-mer frequency, TF over GST control)
33. ACTCGA  1.27 fold enrichment (6-mer frequency, TF over GST control)
34. AAGCAC  1.28 fold enrichment (6-mer frequency, TF over GST control)
35. TGCCGA  1.28 fold enrichment (6-mer frequency, TF over GST control)
36. CTCCAT  1.35 fold enrichment (6-mer frequency, TF over GST control)
